# CYP2C19 inhib – blockers of cytochrome P450 2C19 activity – biochemical, luminescence, ADME assay, primary screen; P33261; CYP2C19 Supersomes, luciferin-H EGE luminescence, 30 min; inhibition, % at 5 µM; 96,000 compounds, 21% hits;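 active = CYP2C19 inhibition above a set limit at 5 µM in the primary screen, cut at about 50% in these data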
# Target sequence (P33261 whole entry, looked up): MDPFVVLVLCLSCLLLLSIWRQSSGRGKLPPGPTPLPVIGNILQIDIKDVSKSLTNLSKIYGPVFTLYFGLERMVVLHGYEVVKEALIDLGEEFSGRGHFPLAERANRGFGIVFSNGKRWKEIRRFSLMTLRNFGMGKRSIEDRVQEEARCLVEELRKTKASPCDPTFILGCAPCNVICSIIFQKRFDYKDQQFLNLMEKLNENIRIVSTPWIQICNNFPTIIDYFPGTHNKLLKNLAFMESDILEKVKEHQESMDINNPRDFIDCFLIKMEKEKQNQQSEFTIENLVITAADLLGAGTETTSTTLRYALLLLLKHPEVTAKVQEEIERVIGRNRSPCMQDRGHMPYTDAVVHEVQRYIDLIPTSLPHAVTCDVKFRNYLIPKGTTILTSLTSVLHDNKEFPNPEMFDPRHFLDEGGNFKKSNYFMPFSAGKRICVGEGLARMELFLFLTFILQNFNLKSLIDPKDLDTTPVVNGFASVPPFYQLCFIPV
# CYP2C19 activ – human CYP2C19 activators, primary screen, biochemical, luminescence. Cytochrome P450 2C19 (Homo sapiens), P33261. recombinant CYP2C19, luciferin-H EGE luminescence; hits give high values; 0 = fully inhibited enzyme, 1 = untreated enzyme. activation factor at 5 µM. 96,000 tested, under 10 active. AID 1025, 2008;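 active = activation factor of at least 2 at 5 µM in the primary screen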
# CYP2C9 activ – human CYP2C9 activators, primary screen, biochemical, luminescence; recombinant CYP2C9, luciferin-H conversion; hits give high values; factor 1 = untreated enzyme, 0 = blocked; activation factor at 5 µM; 96,000 compounds, 1.4% hits; AID 1024, 2008;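 active = activation factor of 2 or more for CYP2C9 at a 5 µM dose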
# cytoskel mod – modifiers of F-actin cytoskeleton organization, primary screen, imaging, HUVEC, phalloidin staining, high-content imaging | HUVEC TNFa F-actin phalloidin imaging | inhibition, % at 2 µM | 91,000 compounds, 0.18% hits | AID 836, 2007;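 active = inhibition above the batch mean plus 3 SD and confirmed as a hit by visual image inspection, cut at about 30% in these data, passing the limit was not always enough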
# E-sel TNF inh – E-selectin induction blockers in HUVEC – imaging, immunofluorescence, high content, primary screen. HUVEC TNFa-induced E-selectin immunofluorescence. inhibition, % at 2 µM. 120,000 compounds, 0.71% hits. AID 1246, 2008;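 active = inhibition above the batch mean plus 3 SD, and confirmed as a hit on visual image review, cut at about 43% in these data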
# CYP2C9 inh – blockers of cytochrome P450 2C9 activity – biochemical, luminescence, ADME assay, primary screen; P11712; inhibition, % at 5 µM; CYP2C9 Supersomes, luciferin-H conversion; 96,000 compounds, 20% hits;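 active = blocking of liver enzyme CYP2C9 beyond about 50% at 5 µM, limit read from the data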
# A number is an active result; – = inactive; · = no result given. Shown are actives, neighbours in structure and some others; about 22% of the full set was active somewhere.
SMILES,CYP2C19 inhib,CYP2C19 activ,CYP2C9 activ,cytoskel mod,E-sel TNF inh,CYP2C9 inh
COC(=O)C1=C(C(=O)OC)SC(=C2C(=S)C(C)(C)N(C(=O)C(C)C)c3ccccc32)S1,–,–,–,–,–,95
CCOC(=O)c1c(Nc2nc(C)c(C(=O)NC)s2)sc(C)c1C,–,–,–,–,–,64.8
COC(=O)c1ccc(CSc2nnc(-c3ccncc3)o2)o1,91,–,–,–,–,76
COC(=O)C(C)N1C(=O)S/C(=C\c2cc(C)n(-c3ccccn3)c2C)C1=O (configuration not stated),–,–,–,–,–,80
Cc1nn(C)cc1C(=O)Nc1cc(Oc2ccc(Cl)cc2)cc([N+](=O)[O-])c1,–,–,–,–,–,52
O=C(O)CC1C(=O)OCN1C(=O)OCc1ccccc1 (configuration not stated),–,–,–,–,–,–
Cc1cc(NS(=O)(=O)c2ccc(NC(=O)C(CC(C)C)N3C(=O)c4ccccc4C3=O)cc2)nc(C)n1 (configuration not stated),–,–,–,–,–,–
Cc1cc(C)c(S(=O)(=O)c2c(C)cccc2C)c(Cl)n1,74.7,–,–,–,–,–
COc1ccc(C2CCCN2C(=O)Nc2ccccc2)cc1OC (configuration not stated),72,–,–,–,–,–
CCOC(=O)Cc1csc(NC(=O)c2ccc(C)o2)n1,73,–,–,–,–,72
CCn1cc(C(=O)NCc2ccc3c(c2)OCO3)c(=O)c2cc(F)c(N3CCN(C(=O)c4ccco4)CC3)cc21,–,–,–,–,–,58
COCC(C)n1c(C)cc(C(=O)COC(=O)c2ccc(N3CCCC3=O)cc2)c1C (configuration not stated),–,–,–,–,–,–
Cc1cc(C)cc(N(CC(=O)NCc2ccco2)C(=O)c2snc(C(N)=O)c2N)c1,·,·,·,–,–,·
Cc1ccc(N2C(=O)CSC2c2cccs2)cc1 (configuration not stated),77,–,–,–,–,–
CCNc1cc(S(=O)(=O)C(F)(F)F)ccc1N,·,·,·,·,–,·
COc1ccc2cc(S(=O)(=O)N3CCCCC3)ccc2c1S(=O)(=O)N1CCCCC1,–,–,–,–,–,52
COC(=O)C1=C(C(=O)OC)SC(=C2C(=S)C(C)(C)N(C(=O)C3CC3)c3ccccc32)S1,69,–,–,–,–,78
[O-]/[N+](=C/c1ccc(F)cc1)c1ccc(Cl)cc1,–,–,–,·,–,–
Cc1nc(SCn2nnc3ccccc3c2=O)c2c(C)c(C)sc2n1,–,–,–,·,·,–
COc1cccc(CNCC(O)(c2ccc(Cl)cc2)c2ccc(Cl)cc2)c1,–,–,–,–,–,–
CCSc1nccc(-c2nn(-c3ccc(C)cc3)ccc2=O)n1,–,–,–,–,·,63
COc1cc(C=O)ccc1OCc1ccccc1Br,·,·,·,·,–,·
Cc1ccc(N(CC(O)CN2CCOCC2)S(=O)(=O)c2ccc3ccccc3c2)cc1 (configuration not stated),–,–,–,–,–,52
COC(=O)c1cc(CSc2nnc(-c3ccccc3)c(-c3ccccc3)n2)oc1C,–,–,–,–,–,52.8
O=C(CCC(=O)c1ccc(F)cc1)Nc1cc(Cl)cc(Cl)c1,52,–,–,–,–,–
SMILES,CYP2C19 inhib,CYP2C19 activ,CYP2C9 activ,cytoskel mod,E-sel TNF inh,CYP2C9 inh
O=C(Nc1ccc(Cl)cc1)NC1(C(=O)NCCCN2CCOCC2)CCCCC1,–,–,–,–,·,–
CCN(CC(=O)NCCc1ccc(S(N)(=O)=O)cc1)Cc1nc2cc(OC)c(OC)cc2c(=O)[nH]1,–,–,–,–,–,–
O=c1[nH]c(CN2CCN(C/C=C/c3ccccc3)CC2)nc2ccccc12,–,–,–,–,–,–
O=C(Cn1c(=S)[nH]c2ccccc2c1=O)N1CCN(c2ccccc2)CC1,·,·,·,·,–,·
CCn1cc(C(=O)N2CCn3c(nc4ccccc43)C2)c(=O)c2ccc(C)nc21,–,–,–,–,·,–
CSc1nc(N)nc(SCC(=O)c2ccc(C)cc2)c1C#N,–,–,–,–,–,54
Cc1ccccc1-c1nc(CSc2nc3c(c(=O)[nH]2)CCC3)c(C)o1,·,·,·,·,–,·
COC(=O)C1=C(C)NC(=O)CC1c1ccc(C(=O)OC)cc1 (configuration not stated),–,–,–,–,·,–
N#Cc1ccc(NC(=O)N2CCC(c3nc4c(nnn4Cc4cccc(Cl)c4)c(=O)[nH]3)CC2)cc1,–,–,–,–,–,–
COc1ccc(N2CCN(c3cc(=O)n(Cc4ccc(F)cc4)c(=O)[nH]3)CC2)cc1,–,–,–,·,–,–
Cc1c(NC(=O)c2cc(CC(C)C)on2)c(=O)n(-c2ccccc2)n1C,–,–,–,–,–,–
S=c1[nH]nc(-c2ccc(Br)o2)n1Cc1ccccc1,61,–,–,–,–,60
Cc1ccc(CCNC(=O)CN2CCN(Cc3ccccc3F)C2=O)cc1,–,–,–,–,–,81.3
CSc1cc(-c2ccc(Cl)cc2)c(C(=O)NC(C)C)s1,69,–,–,–,–,–
CC(=O)OC1(C(F)(F)F)Oc2ccccc2NC1=O (configuration not stated),53.2,–,–,·,–,–
Cc1ccccc1NS(=O)(=O)c1ccc(NC(=O)CSCc2ccc(Br)cc2)cc1,–,–,–,–,–,–
C=CCN1C(=Nc2cccnc2)SCC1(O)c1ccc(C)cc1 (configuration not stated),95.4,–,–,–,–,78.0
CCOc1ccccc1NC(=O)c1cc(C(=O)c2cc(Br)ccc2O)coc1=N,·,·,·,·,–,·
COc1ccccc1-c1nnc2n1N=C(C(C)(C)C)CS2,79,–,–,–,·,–
Cc1ccc(NCc2nnc(SCC(=O)NCc3ccco3)n2CC2CCCO2)cc1Cl (configuration not stated),–,–,–,–,–,56
Fc1ccc(Cn2cnc3ccccc32)cc1,–,–,–,·,–,–
O=C(CSc1oc(-c2cccs2)nc1S(=O)(=O)c1ccc(F)cc1)NCC1CCCO1 (configuration not stated),64,–,–,–,–,–
CN1CCN(C(=O)c2cccc(S(=O)(=O)N3CCCCC3)c2)CC1,–,–,–,–,·,–
Cc1cc(C)cc(C(=O)/C=C2\NC(=O)CS2)c1,–,–,–,–,–,–
O=C(CCCNS(=O)(=O)c1cccs1)N1CCN(c2ccc(F)cc2)CC1,–,–,–,·,–,–
SMILES,CYP2C19 inhib,CYP2C19 activ,CYP2C9 activ,cytoskel mod,E-sel TNF inh,CYP2C9 inh
O=S(=O)(c1ccccc1)N1CCN(Cc2ccccc2C(F)(F)F)CC1,94,–,–,·,–,83
ON=C1CCN(c2ncc(C(F)(F)F)cc2Cl)CC1,–,–,–,–,–,–
CC(C)NC(=O)c1cc2c(-c3ccc(Cl)cc3)nn(C)c2s1,–,–,–,–,–,–
Clc1ccc(CN2CCCCCCC2)cc1Cl,84.8,–,–,–,·,–
COc1ccc(NS(=O)(=O)c2ccc(NS(=O)(=O)c3ccc(SC)cc3)cc2)c(OC)c1,–,–,–,–,–,83
O=S1(=O)CCN(Cc2ccc(Cl)cc2)CC1,–,–,–,–,–,–
COc1ccc2c(CC(=O)Nc3ccc(OC)c(NS(=O)(=O)c4ccc(F)cc4)c3)coc2c1,72,–,–,–,–,74
CC1CCc2c(nc3ncnn3c2NCCc2ccccc2F)C1 (configuration not stated),·,·,·,·,–,·
CCOC(=O)c1cnc(-c2ccccc2)nc1N(C)C,–,–,–,–,–,–
O=[N+]([O-])c1cc([N+](=O)[O-])c(N2CCCCCC2)cc1NCCO,–,–,–,–,–,70

# Assay outcomes: PubChem BioAssay, several laboratories
